Data published in the supplement of paper PMC10849652.
Of roughly 7,900 targets only a part is listed; those with a hit were picked by preference. About 0.6% of all pairs of compound and target were hits. Values without a mark were called inactive.

Experiments:
Experiment in all cases: log2 fold change, soluble protein after heating vs DMSO (PISA); higher = thermal stabilisation; K562 cells, 10 uM, 30 min; active = over 0.2 and 3.5 SD of the protein, either way, in both replicates (recomputed)
bafetinib = compound: Cc1ccc(NC(=O)c2ccc(CN3CC[C@H](N(C)C)C3)c(C(F)(F)F)c2)cc1Nc1nccc(-c2cncnc2)n1 [bafetinib]
Procedure, shortened: (§1)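 K562 cells at 2×10^6 cells/mL were exposed to 10 μM compound for 30 min, then aliquots were heated for 3 min across 48°C-58°C, pooled, and extracted in PBS containing 0.5% NP-40 at 4°C. The supernatant after 21,000xg for 90 min was taken as soluble protein and measured by TMTpro 16plex LC-MS/MS with channel sums equalised. Thermal stability is reported relative to control samples, with values from duplicates. Fold changes are given on a log2 scale.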

[1] = compound: Cc1cccc(CC(=O)N2CCc3c2ccc(-c2cn(C)c4ncnc(N)c24)c3F)n1
Procedure, shortened: as §1

nilotinib = compound: Cc1cn(-c2cc(NC(=O)c3ccc(C)c(Nc4nccc(-c5cccnc5)n4)c3)cc(C(F)(F)F)c2)cn1 [nilotinib]
Procedure, shortened: as §1

[2] = compound: Cc1nc(Nc2n[nH]c3c2CN(C(=O)N[C@H](CN(C)C)c2ccccc2)C3(C)C)c2sccc2n1
Procedure, shortened: as §1

dasatinib = compound: Cc1nc(Nc2ncc(C(=O)Nc3c(C)cccc3Cl)s2)cc(N2CCN(CCO)CC2)n1 [dasatinib]
Procedure, shortened: as §1

[3] = compound: Cc1ncc(-c2ccnc(Nc3ccc(S(C)(=O)=O)cc3)n2)n1C(C)C
Procedure, shortened: as §1

[4] = compound: Cn1cc(-c2ccc3c(c2)CCN3C(=O)Cc2cccc(C(F)(F)F)c2)c2c(N)ncnc21
Procedure, shortened: as §1

[5] = compound: Cn1cc(-c2ccc3nnc(C(F)(F)c4ccc5ncccc5c4)n3n2)cn1
Procedure, shortened: as §1

tipifarnib = compound: Cn1cncc1[C@@](N)(c1ccc(Cl)cc1)c1ccc2c(c1)c(-c1cccc(Cl)c1)cc(=O)n2C [tipifarnib]
Procedure, shortened: as §1

mubritinib = compound: FC(F)(F)c1ccc(/C=C/c2nc(COc3ccc(CCCCn4ccnn4)cc3)co2)cc1 [mubritinib]
Procedure, shortened: as §1

[6] = compound: NC(=O)Nc1cc(-c2cccc(F)c2)sc1C(=O)N[C@H]1CCCNC1
Procedure, shortened: as §1

[7] = compound: NC(=O)c1cnc(N[C@@H]2CCCC[C@@H]2N)nc1Nc1cccc(-n2nccn2)c1
Procedure, shortened: as §1

[8] = compound: NC1(c2ccc(-c3nc4ccn5c(=O)[nH]nc5c4cc3-c3ccccc3)cc2)CCC1
Procedure, shortened: as §1

[9] = compound: NCC(=O)Nc1ccc(-n2nc(C(F)(F)F)cc2-c2ccc3c(ccc4ccccc43)c2)cc1
Procedure, shortened: as §1

entinostat = compound: Nc1ccccc1NC(=O)c1ccc(CNC(=O)OCc2cccnc2)cc1 [entinostat]
Procedure, shortened: as §1

vorinostat = compound: O=C(CCCCCCC(=O)Nc1ccccc1)NO [vorinostat]
Procedure, shortened: as §1

citarinostat = compound: O=C(CCCCCCNC(=O)c1cnc(N(c2ccccc2)c2ccccc2Cl)nc1)NO [citarinostat]
Procedure, shortened: as §1

silmitasertib = compound: O=C(O)c1ccc2c(c1)nc(Nc1cccc(Cl)c1)c1ccncc12 [silmitasertib]
Procedure, shortened: as §1

[10] = compound: O=C1NC(=O)C(c2cnc3ccccn23)=C1c1cn2c3c(cc(F)cc13)CN(C(=O)N1CCCCC1)CC2
Procedure, shortened: as §1

[11] = compound: c1cc(OCCN2CCCCC2)cc(-c2n[nH]c3ccc(-c4nnc[nH]4)cc23)c1
Procedure, shortened: as §1

Sequence of UniProt P15559 (P15559 whole entry, looked up): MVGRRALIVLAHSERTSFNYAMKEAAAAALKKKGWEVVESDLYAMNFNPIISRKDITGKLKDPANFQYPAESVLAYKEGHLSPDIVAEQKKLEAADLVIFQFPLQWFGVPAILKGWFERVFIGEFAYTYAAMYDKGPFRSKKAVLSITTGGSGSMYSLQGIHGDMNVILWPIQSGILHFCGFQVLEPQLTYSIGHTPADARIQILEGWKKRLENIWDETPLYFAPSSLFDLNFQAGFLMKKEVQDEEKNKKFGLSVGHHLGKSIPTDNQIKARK
Sequence of UniProt Q8N543 (Q8N543 whole entry, looked up): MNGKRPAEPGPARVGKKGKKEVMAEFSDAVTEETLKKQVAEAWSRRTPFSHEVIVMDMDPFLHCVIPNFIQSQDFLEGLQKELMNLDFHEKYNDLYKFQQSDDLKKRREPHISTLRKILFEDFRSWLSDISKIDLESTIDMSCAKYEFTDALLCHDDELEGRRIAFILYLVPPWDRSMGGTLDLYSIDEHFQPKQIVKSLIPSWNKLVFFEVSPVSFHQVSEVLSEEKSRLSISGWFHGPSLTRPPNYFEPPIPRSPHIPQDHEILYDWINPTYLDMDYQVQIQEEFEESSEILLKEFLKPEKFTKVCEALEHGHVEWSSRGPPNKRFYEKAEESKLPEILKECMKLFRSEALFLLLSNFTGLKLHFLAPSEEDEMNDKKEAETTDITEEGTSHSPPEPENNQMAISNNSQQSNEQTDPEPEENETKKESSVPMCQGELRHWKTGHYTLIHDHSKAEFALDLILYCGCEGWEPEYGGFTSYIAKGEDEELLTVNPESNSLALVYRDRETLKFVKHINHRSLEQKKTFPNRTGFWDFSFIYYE
Sequence of UniProt Q9H1E3 (Q9H1E3 whole entry, looked up): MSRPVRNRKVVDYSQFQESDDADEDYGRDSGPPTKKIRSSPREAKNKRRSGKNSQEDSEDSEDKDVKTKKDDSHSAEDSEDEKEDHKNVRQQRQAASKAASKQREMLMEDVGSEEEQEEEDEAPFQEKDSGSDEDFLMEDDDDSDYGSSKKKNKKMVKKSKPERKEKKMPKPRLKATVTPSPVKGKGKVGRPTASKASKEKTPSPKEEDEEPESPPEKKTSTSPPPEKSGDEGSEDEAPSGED
Sequence of UniProt Q7L1V2 (Q7L1V2 whole entry, looked up): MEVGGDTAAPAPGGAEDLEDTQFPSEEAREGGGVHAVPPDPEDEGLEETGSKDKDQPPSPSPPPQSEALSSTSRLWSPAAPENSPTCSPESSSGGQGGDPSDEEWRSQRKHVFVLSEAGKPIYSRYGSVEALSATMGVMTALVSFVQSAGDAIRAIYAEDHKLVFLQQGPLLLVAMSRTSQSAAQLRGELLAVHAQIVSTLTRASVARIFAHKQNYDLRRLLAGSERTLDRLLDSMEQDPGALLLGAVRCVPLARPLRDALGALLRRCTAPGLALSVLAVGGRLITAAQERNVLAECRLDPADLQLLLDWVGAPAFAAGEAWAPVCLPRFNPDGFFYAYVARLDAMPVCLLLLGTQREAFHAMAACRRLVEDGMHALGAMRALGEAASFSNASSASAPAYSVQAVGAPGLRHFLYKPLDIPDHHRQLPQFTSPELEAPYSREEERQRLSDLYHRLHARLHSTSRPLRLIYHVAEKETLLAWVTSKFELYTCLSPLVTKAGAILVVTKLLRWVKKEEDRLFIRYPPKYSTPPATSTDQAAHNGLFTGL
Sequence of UniProt Q13469 (Q13469 whole entry, looked up): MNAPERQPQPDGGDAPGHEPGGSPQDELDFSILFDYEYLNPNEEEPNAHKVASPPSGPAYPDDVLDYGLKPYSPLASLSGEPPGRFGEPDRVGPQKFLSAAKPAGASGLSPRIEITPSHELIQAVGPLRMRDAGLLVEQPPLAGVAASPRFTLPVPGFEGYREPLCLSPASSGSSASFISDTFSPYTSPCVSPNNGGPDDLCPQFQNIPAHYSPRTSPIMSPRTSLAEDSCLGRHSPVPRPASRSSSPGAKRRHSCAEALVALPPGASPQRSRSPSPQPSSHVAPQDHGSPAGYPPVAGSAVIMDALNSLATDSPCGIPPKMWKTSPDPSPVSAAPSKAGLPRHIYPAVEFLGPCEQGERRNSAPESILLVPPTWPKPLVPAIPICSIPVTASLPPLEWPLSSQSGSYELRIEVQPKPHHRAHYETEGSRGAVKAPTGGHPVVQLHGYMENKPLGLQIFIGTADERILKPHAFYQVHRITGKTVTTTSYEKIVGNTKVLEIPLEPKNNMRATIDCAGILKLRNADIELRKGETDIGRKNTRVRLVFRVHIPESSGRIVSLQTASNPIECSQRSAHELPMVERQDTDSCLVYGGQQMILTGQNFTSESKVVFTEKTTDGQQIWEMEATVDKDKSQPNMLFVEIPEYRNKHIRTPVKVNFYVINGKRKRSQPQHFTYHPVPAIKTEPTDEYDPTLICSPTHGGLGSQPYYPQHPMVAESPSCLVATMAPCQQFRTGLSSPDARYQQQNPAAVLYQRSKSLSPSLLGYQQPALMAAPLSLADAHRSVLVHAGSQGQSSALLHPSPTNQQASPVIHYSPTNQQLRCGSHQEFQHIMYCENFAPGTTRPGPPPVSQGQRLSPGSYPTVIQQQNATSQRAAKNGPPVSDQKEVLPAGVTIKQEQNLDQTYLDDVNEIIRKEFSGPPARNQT
Sequence of UniProt P46934 (P46934 whole entry, looked up): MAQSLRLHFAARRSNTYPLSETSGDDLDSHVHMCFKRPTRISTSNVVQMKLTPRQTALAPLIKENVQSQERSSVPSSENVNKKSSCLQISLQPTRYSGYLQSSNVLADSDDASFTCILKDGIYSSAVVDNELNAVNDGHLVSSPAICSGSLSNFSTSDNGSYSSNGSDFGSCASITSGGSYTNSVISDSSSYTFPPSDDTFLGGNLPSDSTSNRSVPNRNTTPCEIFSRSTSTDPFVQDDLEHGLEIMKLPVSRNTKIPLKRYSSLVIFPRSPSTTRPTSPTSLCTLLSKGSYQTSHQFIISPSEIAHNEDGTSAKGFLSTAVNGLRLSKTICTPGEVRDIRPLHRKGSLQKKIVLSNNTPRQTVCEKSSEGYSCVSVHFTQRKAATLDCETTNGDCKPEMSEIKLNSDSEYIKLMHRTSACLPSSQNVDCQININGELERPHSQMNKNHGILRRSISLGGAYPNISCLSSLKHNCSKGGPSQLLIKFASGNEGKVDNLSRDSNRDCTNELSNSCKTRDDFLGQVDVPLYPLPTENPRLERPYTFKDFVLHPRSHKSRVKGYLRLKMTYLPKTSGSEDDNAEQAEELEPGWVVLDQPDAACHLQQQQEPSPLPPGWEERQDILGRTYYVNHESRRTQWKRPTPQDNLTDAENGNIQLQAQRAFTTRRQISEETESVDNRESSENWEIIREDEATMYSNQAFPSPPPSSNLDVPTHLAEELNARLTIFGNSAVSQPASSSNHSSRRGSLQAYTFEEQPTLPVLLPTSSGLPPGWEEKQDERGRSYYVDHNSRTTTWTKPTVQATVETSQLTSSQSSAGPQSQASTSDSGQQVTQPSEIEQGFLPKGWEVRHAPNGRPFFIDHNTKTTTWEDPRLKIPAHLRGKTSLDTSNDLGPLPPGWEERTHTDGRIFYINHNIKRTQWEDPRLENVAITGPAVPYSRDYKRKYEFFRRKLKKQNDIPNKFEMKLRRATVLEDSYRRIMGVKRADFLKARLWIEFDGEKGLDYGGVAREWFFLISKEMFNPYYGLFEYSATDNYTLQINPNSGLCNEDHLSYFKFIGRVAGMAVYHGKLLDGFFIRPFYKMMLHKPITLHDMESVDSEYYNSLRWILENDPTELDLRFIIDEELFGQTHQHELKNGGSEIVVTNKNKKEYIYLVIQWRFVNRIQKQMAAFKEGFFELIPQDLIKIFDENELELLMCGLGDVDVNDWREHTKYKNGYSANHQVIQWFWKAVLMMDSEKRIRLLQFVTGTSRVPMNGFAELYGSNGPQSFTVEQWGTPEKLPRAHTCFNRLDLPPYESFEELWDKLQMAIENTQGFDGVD
Sequence of UniProt P84157 (P84157 whole entry, looked up): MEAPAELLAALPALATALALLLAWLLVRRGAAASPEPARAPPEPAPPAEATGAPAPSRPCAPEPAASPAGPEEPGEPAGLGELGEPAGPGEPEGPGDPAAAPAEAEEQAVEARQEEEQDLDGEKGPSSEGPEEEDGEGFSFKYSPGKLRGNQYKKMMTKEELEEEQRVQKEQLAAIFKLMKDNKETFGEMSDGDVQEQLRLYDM

Row | Target | log2 fold change (bafetinib) | log2 fold change [1] | log2 fold change (nilotinib) | log2 fold change [2] | log2 fold change (dasatinib) | log2 fold change [3] | log2 fold change [4] | log2 fold change [5] | log2 fold change (tipifarnib) | log2 fold change (mubritinib) | log2 fold change [6] | log2 fold change [7] | log2 fold change [8] | log2 fold change [9] | log2 fold change (entinostat) | log2 fold change (vorinostat) | log2 fold change (citarinostat) | log2 fold change (silmitasertib) | log2 fold change [10] | log2 fold change [11]
1 | NEDD4 isoform 4 (UniProt P46934) | -0.067 | 0.054 | -0.047 | -0.083 | -0.068 | 0.052 | -0.016 | 0.027 | -0.024 | 0.008 | -0.043 | -0.027 | -0.187 | -0.074 | 0.029 | -0.04 | 0.084 | 0.064 | -0.008 | 0.013
2 | NQO1 (UniProt P15559) | 0.025 | 0.365 (active) | -0.001 | 0.003 | -0.033 | -0.022 | 0.049 | 0.291 (active) | -0.089 | 0.025 | -0.032 | 0.039 | -0.018 | -0.034 | -0.013 | -0.024 | 0.009 | -0.058 | -0.149 | 0.068
3 | OGFOD1 (UniProt Q8N543) | -0.042 | -0.033 | -0.015 | 0.039 | -0.009 | -0.021 | 0.01 | 0.078 | -0.05 | -0.04 | 0.015 | 0.021 | -0.08 | -0.056 | -0.002 | 0.005 | 0.012 | 0.02 | -0.072 | -0.006
4 | NUCKS1 (UniProt Q9H1E3) | -0.114 | -0.128 | -0.028 | -0.13 | 0.037 | 0.169 | 0.005 | 0.055 | 0.059 | 0.034 | -0.405 (active) | 0.035 | 0.014 | 0.04 | -0.01 | -0.08 | -0.022 | -0.008 | -0.044 | 0.079
5 | NFATC2 (UniProt Q13469) | 0.006 | 0.066 | -0.135 | -0.341 | -0.213 | -0.445 (active) | -0.025 | -0.075 | -0.029 | -0.124 | -0.076 | -0.203 | -0.064 | -0.075 | 0.147 | -0.011 | 0.101 | -0.078 | -0.062 | -0.258
6 | MXRA7 (UniProt P84157) | -0.074 | -0.075 | -0.02 | -0.057 | 0.042 | 0.057 | 0.03 | -0.042 | 0.018 | 0.002 | -0.097 | 0.037 | 0.037 | -0.302 (active) | 0.008 | 0.003 | -0.006 | 0.028 | -0.013 | 0.061
7 | NA, A0A0B4J2A0 | -0.066 | 0.024 | 0.035 | -0.024 | -0.111 | 0.006 | 0.025 | -0.015 | 0.007 | -0.011 | -0.025 | 0.029 | -0.061 | 0.031 | 0.029 | 0.05 | 0.029 | 0.017 | -0.059 | -0.012
8 | MON1B (UniProt Q7L1V2) | -0.071 | 0.004 | 0.025 | 0.015 | -0.099 | -0.048 | 0.038 | 0.012 | -0.011 | 0.065 | 0.015 | -0.045 | -0.312 (active) | -0.053 | -0.018 | -0.001 | 0.056 | 0.032 | 0.052 | -0.081
